The record followed here is PubChem BioAssay (NCATS).

Molecules are shown by their SMILES. Where “and” joins values, the source holds several entries; their conditions need not be identical. Identical values can stand only once. Records with an inconclusive call do not appear. Values without a mark were called inactive. Calls follow the shape of the dose curve; as a rule, active = well fitted inhibition curve with a large enough effect in the signal ratio, with a control signal flat (not every such curve was filed as active); inconclusive = small, poorly fitted or top-dose-only effect, or effect the other way, or a change in a side signal; inactive = no such curve, though single readings can be large or run the other way; the % refers to the signal ratio.
% is scaled to controls: 0 for no effect and ±100 for the full control effect.

Sequence of Retinoic acid receptor RXR-alpha (Homo sapiens) (P19793 whole entry, looked up): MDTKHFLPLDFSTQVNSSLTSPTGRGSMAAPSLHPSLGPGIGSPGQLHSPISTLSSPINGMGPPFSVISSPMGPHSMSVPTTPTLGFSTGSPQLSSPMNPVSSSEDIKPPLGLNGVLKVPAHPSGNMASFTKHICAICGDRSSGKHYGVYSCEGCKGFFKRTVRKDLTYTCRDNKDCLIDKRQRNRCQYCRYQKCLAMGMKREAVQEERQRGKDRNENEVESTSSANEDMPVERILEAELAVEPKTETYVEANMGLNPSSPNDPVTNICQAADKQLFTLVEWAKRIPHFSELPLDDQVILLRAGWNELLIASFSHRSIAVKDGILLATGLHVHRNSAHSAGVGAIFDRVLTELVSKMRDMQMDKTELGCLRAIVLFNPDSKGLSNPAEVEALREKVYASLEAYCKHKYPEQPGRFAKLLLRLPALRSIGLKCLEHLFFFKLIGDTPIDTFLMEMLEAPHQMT

The assay addresses Retinoic acid receptor RXR-alpha (Homo sapiens) (UniProt P19793). In words: qHTS assay for small molecule antagonists of retinoid X receptor alpha signaling (AID 588546). The settings on record: HEK293T RXRa-UAS-bla, beta-lactamase ratio, antagonist mode. The source says: NIH Chemical Genomics Center [NCGC] U.S. Environmental Protection Agency [EPA] National Institutes of Environmental Health Sciences [NIEHS] National Toxicology Program [NTP] NCGC Assay Overview The Retinoid X receptor (RXR), a nuclear hormone receptor is expressed in liver, spleen, placenta, epidermis, central nervous system. These receptors are able to form homo and heterodimers with other nuclear receptors and due to this heterodimerizing ability, RXR functions as master regulators producing diverse physiological effects. Three subtypes of RXR exist; alpha, beta and gamma. Retinoid X receptor alpha (RXR-alpha) has potential roles in metabolic signaling pathways, skin alopecia, dermal cysts, cardiac development, insulin sensitization etc. Therefore screening environmental chemicals on RXR-alpha signaling can be used for the studies focused on such therapeutic applications.
NCGC Assay Protocol Summary Using a beta-lactamase reporter-gene under control of Retinoid X receptor--alpha (RXR-alpha) response element, a cell-based assay [GeneBLAzer (RXR-alpha -UAS-bla assay developed by Invitrogen] was used to measure RXR-alpha ligands signaling. GeneBLAzer RXR-alpha -UAS-bla HEK293T cells were used with assay medium containing 2% charcoal-stripped FBS. The assay was performed in clear bottom black Greiner 1536-well plates. Library compounds were measured for their ability to inhibit the reporter gene activity. Compounds were screened in a titration series in 1536-well format. The fluorescence intensity (405 nm excitation, 460/530 nm emission) was measured using an EnVision plate reader. Data was normalized relative to 9-cis-retinoic acid control (500 nM, 100%), and DMSO only wells (basal, 0%). Concentration-response titration points for each compound were fitted to the Hill equation yielding concentrations of half-maximal inhibition (IC50) and maximal response (efficacy) values. qHTS protocol for RXR-alpha beta-lactamase assay in antagonist mode [Step] [Parameter] [Value] [Description] 1. Reagent; 5 uL; 2500 cells/well 2. Incubation; 37 C for 4 hrs 3. Compounds; 23 nL; 0.59 nM to 92 uM 4. Controls (DMSO); 23 nL 5. Agonist (Stimulator); 1uL; 9-cis-retinoic acid at 500 nM and 100 nM final concentrations 6. Incubation; 37 C for 18 hrs 7. Detection reagent; 1 uL of CCF4-dye 8. Incubation; RT for 2 hrs 9. Detection; Fluorescence; Envision plate reader
Background: In qHTS, concentration-response curves come from the screen itself.
`Oc1cccc(O)c1O`: the max response was -0.897%.

For `CC[C@H]1OC(=O)[C@H](C)[C@@H](O[C@H]2C[C@@](C)(OC)[C@@H](O)[C@H](C)O2)[C@H](C)[C@@H](O[C@@H]2O[C@H](C)C[C@H](N(C)C)[C@H]2O)[C@](C)(O)C[C@@H](C)CN(C)[C@H](C)[C@@H](O)[C@]1(C)O`, the max response is -8.56%.

Turning to `C=CC(C)(O)CC/C=C(\C)CCC=C(C)C` (stereo not given), the max response was 13.1%.

In the case of `O.O.O.O.O.O.O.O=S(=O)([O-])[O-].[Co+2]`, the max response is 6.5%.

On to `COC(=O)c1ccccc1O`, for which the max response is -1.72% and -1.77%.

In the case of `OC[C@H]1O[C@@H]2O[C@H]3[C@H](O)[C@@H](O)[C@@H](O[C@H]4[C@H](O)[C@@H](O)[C@@H](O[C@H]5[C@H](O)[C@@H](O)[C@@H](O[C@H]6[C@H](O)[C@@H](O)[C@@H](O[C@H]7[C@H](O)[C@@H](O)[C@@H](O[C@H]1[C@H](O)[C@H]2O)O[C@@H]7CO)O[C@@H]6CO)O[C@@H]5CO)O[C@@H]4CO)O[C@@H]3CO`, the max response is -7.96% and -14.1%.

In the case of `C[C@H](CCC(=O)O)[C@H]1CC[C@H]2[C@@H]3[C@H](O)C[C@@H]4C[C@H](O)CC[C@]4(C)[C@H]3C[C@H](O)[C@]12C`, the max response is -12.8%.

Consider `[O-][N+](=Nc1ccccc1)c1ccccc1`, for which the max response is 1.34%.

On to `CO[C@@H]1[C@H](OC(=O)/C=C/C=C/C=C/C=C/C(=O)O)CC[C@]2(CO2)[C@H]1[C@@]1(C)O[C@@H]1CC=C(C)C`, for which the max response was 18.1%.

As for `C/C=C/C=C/C(=O)O`, the max response was 25.3%.

Consider `CC1=CC(=O)NS(=O)(=O)O1`, for which the max response is -5.24% and 0.185%.

With `O=C(OCc1ccccc1)c1ccc(O)cc1`, the max response was -35.8%.

`NC(N)=O`: the max response was -5.2%.

For `CCOC(C)OCC`, the max response was -3.17%.

Regarding `CC(C)CCC[C@@H](C)[C@H]1CC[C@H]2[C@@H]3CC=C4C[C@@H](O)CC[C@]4(C)[C@H]3CC[C@]12C`, the max response was -19.4%.

Regarding `CC1=CCC2CC1C2(C)C` (stereo not given), the max response was 2.29%.

As to `OCc1ccccc1`, the max response is -2.03%.

For the compound `OCCOCCOCCO`, the max response is 0.587% and -7.45%.

`C[Si](C)(C)O[Si](C)(C)C`: the max response is -23.1%.

For the compound `Cc1ncc[nH]1`, the max response was 11.5%.

Turning to `CO`, the max response was -0.242%.

For the compound `CN(CCO)CC(O)Cn1cnc2c1c(=O)n(C)c(=O)n2C` (stereo not given) (tested in a mixture with another compound), the max response is -3.95%.

Turning to `O=P(O)(O)O`, the max response was 2.87%.

Consider `Cc1ccc(S(=O)(=O)O)cc1C`, for which the max response was 10.6%.

For `NCCO/C=C/[C@H](N)C(=O)O`, the max response is -9.4%.

Turning to `Oc1ccc(/C=C/c2cc(O)cc(O)c2)cc1`, the max response is -15.1%.

Take `OCC(O)CO`: the max response is 0.797% and 12.5%.

As to `CCCCCCCCCCCCCCCCCC(=O)OC[C@@H](O)[C@H]1OC[C@H](O)[C@H]1O`, the max response was -7.79%.

On to `OC[C@H]1O[C@@](CO)(O[C@H]2O[C@H](CO)[C@@H](O)[C@H](O)[C@H]2O)[C@@H](O)[C@@H]1O`, for which the max response was 4.65%.

Take `OB(O)O`: the max response was 9.01% and 7.69%.

With `Nc1ncnc2c1ncn2[C@H]1CC[C@@H](CO)O1`, the max response was -6.41%.

Take `NCCN`: the max response is -7.75%.

For `CC(C)O`, the max response was 36.2%.

Regarding `CC/C=C\C/C=C\C/C=C\CCCCCCCC(=O)O`, the max response is -8.86%.

Take `Nc1nccs1`: the max response is 4.13%.

With `CO/N=C(/C(=O)N[C@@H]1C(=O)N2C(C(=O)O)=C(COC(N)=O)CS[C@H]12)c1ccco1`, the max response was -5.55%.

On to `CC(C)(C)CC(C)(C)c1ccc(OCCO)cc1`, for which the max response is -7.14%.

As to `C=C(C)C1CC=C(C)CC1` (stereo not given), the max response was 2.38% and 15.2%.

Take `c1ccc2ccccc2c1`: the max response was 0.585% and 18.2%.

As to `CCCCC(CC)COS(=O)(=O)O` (stereo not given), the max response was 7.69%.
